This is a sample that favours compounds with a hit; in the whole collection about 7.4% have one here.
SMN2 splice up: SMN2 splice variant enhancement | HEK293 SMN2-luciferase splicing reporter, luminescence, 30-36 h | Potency, µM (doses to about 46.1 µM), inactives show top-dose activity change, positive = activation, hits mostly activators | AID 1458 | hit rate 2.8% among 210,000; note: % of control where 0% means no effect; nearly all actives have a fitted effect of over 55% in size
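HEK293 cells carry an SMN2 […]–luciferase reporter in which exon 7 inclusion puts luciferase in frame. Cells were plated 10-12 h before compound addition, then incubated 30-36 h at 37C. ONE-Glo luminescence was read; sodium butyrate at 4.5 mM final served as control.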
FLuc counter: inhibits or activates purified firefly luciferase, miR-21 counter-screen; P08659; purified FLuc, Km substrates, luminescence inhibition; Potency, µM (highest dose often 57.5 µM), for the others: at the highest dose activity change, negative = inhibition, usual class: inhibitors; hit rate 6.9% among 360,000;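 note: plate controls were vehicle for no effect and reference inhibitor for full effect; nearly all actives have a fitted effect of over 55% in size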
Target sequence (P08659 whole entry, looked up): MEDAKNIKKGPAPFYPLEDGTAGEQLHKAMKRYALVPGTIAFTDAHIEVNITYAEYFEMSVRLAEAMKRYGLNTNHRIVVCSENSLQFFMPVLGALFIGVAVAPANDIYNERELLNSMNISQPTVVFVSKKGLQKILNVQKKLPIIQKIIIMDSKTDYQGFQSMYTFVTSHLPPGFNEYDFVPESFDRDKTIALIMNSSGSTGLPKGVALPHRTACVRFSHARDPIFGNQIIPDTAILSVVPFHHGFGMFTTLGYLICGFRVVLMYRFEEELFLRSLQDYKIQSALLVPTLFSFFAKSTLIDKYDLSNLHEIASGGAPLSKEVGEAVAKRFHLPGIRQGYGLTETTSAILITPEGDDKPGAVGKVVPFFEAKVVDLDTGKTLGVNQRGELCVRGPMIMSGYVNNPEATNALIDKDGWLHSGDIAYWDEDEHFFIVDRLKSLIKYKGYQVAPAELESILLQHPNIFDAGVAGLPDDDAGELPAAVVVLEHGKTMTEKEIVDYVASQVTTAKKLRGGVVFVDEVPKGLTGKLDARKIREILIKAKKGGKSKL
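Biochemical qHTS of compounds, final roughly 60 µM downward over six points, against 10 nM purified firefly luciferase using Km concentrations of substrates (10 uM D-luciferin, 10 uM ATP) in Tris acetate pH 7.5 buffer; luminescence output.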
ELG1 genotoxic: induces genotoxicity in HEK293T cells with luciferase-tagged ELG1; HEK293T ELG1-luciferase reporter, luminescence, 16 h; AID 504466; Potency, µM (top dose mostly 46 µM), for the others: at the highest dose activity change, positive = activation, actives largely listed as activators; hit rate 1.3% among 330,000; note: % of control where 0% means no effect; nearly all actives have a fitted effect of over 60% in size
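Cells (2,000/well) expressing the ELG1-luciferase fusion are dosed by pin tool and kept 16 hr at 37 °C, 5% CO2. Signal comes from ONE-Glo luciferase reagent after 30 min at room temperature.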
NPC1 prom act: NPC1 promoter activation; AID 485313; hit rate 2.4% among 320,000; Huh7 NPC1 promoter luciferase reporter, 24 h; Potency, µM (highest dose often 9.22 µM), without a hit: top-dose activation, usual class: activators; note: % of control where 0% means no effect; nearly all actives have a fitted effect of over 60% in size
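Readout is luciferase luminescence, reflecting NPC1 promoter activation in stably transfected Huh7 cells after 24 h compound exposure at 37 °C in reduced-serum medium with 10% FBS.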
Rab9 prom act: Rab9 promoter activation; Huh7 Rab9 promoter-luciferase reporter, luminescence, 24 h; Potency, µM (titrated, usually from 9.22 µM), without a hit: top-dose activation, negative = inhibition, hits mostly activators; hit rate 2.8% among 320,000; AID 485297; note: % of control where 0% means no effect; nearly all actives have a fitted effect of over 60% in size
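Rab9 promoter-driven luciferase in stably transfected Huh7 cells; 1500 cells/well rested 2 h, exposed to compound in DMSO for 24 h at 37 °C, 5% CO2. Luminescence read 10 min after adding luciferase reagent at ambient temperature.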
Luc counter: counter-screen: inhibitors of Kinase-Glo firefly luciferase; Q27757; Kinase-Glo luciferase, ATP luminescence, 8 min; Potency, µM (highest dose often 38.3 µM), inactives show at the highest dose activity change, negative = inhibition, most hits filed as inhibitors; hit rate 0.28% among 200,000; AID 1379; note: % is set by controls: 0 for no effect and ±100 for the full control effect; nearly all actives have a fitted effect of over 60% in size
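Compound is pinned into ATP-containing buffer (10 uM ATP, imidazole pH 7.2, 7 mM MgCl2). Kinase-Glo luciferase reagent is then added. Light output is recorded following an 8-min room-temperature incubation.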
Active calls of the source: *; [ ] = remark or other dose. Calls come from the whole dose curve; as a rule, active = well fitted curve in the direction sought with a large enough effect; inconclusive = small, poorly fitted or top-dose-only effect, or another doubt; inactive = no such curve, though single readings can be large; an effect the other way counts as inactive or inconclusive. Potency is the fitted concentration of half-maximal effect.

Results for Cc1ccc(NC(=O)c2ccc3c(c2)OCCO3)cc1S(=O)(=O)Nc1cccc(Cl)c1 ?
FLuc counter: 17µM*; ELG1 genotoxic: -4%; NPC1 prom act: 13%; Rab9 prom act: 16%; Luc counter: -4%

Results for CCNc1nc2ccccc2[nH]1 ?
SMN2 splice up: -19%; FLuc counter: -1%; ELG1 genotoxic: 1%; NPC1 prom act: -4%; Rab9 prom act: 5%; Luc counter: 3%

Results for Cc1ccc(N/N=C(\C#N)C(=N)N2CCCCCC2)cc1 ?
SMN2 splice up: 2.2µM*; FLuc counter: 2.7µM*; ELG1 genotoxic: 1.8µM*; NPC1 prom act: 0.5µM*; Rab9 prom act: 0.79µM*; Luc counter: -1%

What do the screens show for `O=C(COc1ccccc1)Nc1nnc2n1CCS2`?
FLuc counter: -2%

How did Clc1ccc(C2=NNC(=NCC3CCCO3)SC2)cc1 (stereo not given) do in these assays?
SMN2 splice up: 11µM*; FLuc counter: 12µM*; ELG1 genotoxic: 20%; NPC1 prom act: 3.2µM*; Rab9 prom act: inconclusive; Luc counter: 5%

Results for CCOc1ccc(C(=O)Nc2ccc(-c3nc4cc(C)ccc4o3)cc2)cc1 ?
FLuc counter: -14%

How did CCC(CO)Nc1ncnc2c1cnn2-c1ccc(C)cc1 (stereo not given) do in these assays?
FLuc counter: 3.4µM*

How did Cc1cc(N/N=C/c2ccccc2O)c2ccccc2n1 do in these assays?
FLuc counter: 15µM*; ELG1 genotoxic: 11%; NPC1 prom act: 4%; Rab9 prom act: -4%

Results for Cc1cnc(NC(=O)c2ccc3c(c2)OCCO3)s1 ?
FLuc counter: 0.11µM*; ELG1 genotoxic: inconclusive; NPC1 prom act: inconclusive; Rab9 prom act: 0.1µM*

What do the screens show for `C=CCn1c(=S)[nH]c2cc(-c3ccccc3)sc2c1=O`?
FLuc counter: 1.9µM*; ELG1 genotoxic: 9%; NPC1 prom act: 25%; Rab9 prom act: 19%

Results for CC(=O)Nc1nc2ccc(S(=O)(=O)N3CCCCC3)cc2s1 ?
FLuc counter: 4%; ELG1 genotoxic: 0%; NPC1 prom act: -3%; Rab9 prom act: 0%

How did CC(=O)OC(c1nc2ccccc2c(=O)n1C1CC2(OC1=O)c1ccccc1N1C(=O)C(C)(C)N(O)C12)C(C)C (stereo not given) do in these assays?
FLuc counter: -1%; ELG1 genotoxic: -10%; NPC1 prom act: 0%; Rab9 prom act: -4%

How did O=C(CSc1nc2ccccc2o1)c1ccc2c(c1)OCCO2 do in these assays?
SMN2 splice up: -1%; FLuc counter: 8.5µM*; ELG1 genotoxic: inconclusive; NPC1 prom act: 28%; Rab9 prom act: inconclusive; Luc counter: 1%

Results for COc1ccc(C(=O)/C=C(\C)Nc2ccc3c(c2)OCO3)cc1 ?
SMN2 splice up: inconclusive; FLuc counter: 4.8µM*; ELG1 genotoxic: inconclusive; NPC1 prom act: 3.2µM*; Rab9 prom act: 2.2µM*; Luc counter: -8%

What do the screens show for `COC(=O)[C@@H]1C[C@@H]2CC[C@@H](O)C[C@@H]2N1CC1CCCCC1`?
SMN2 splice up: 3%; Luc counter: -4%

How did Cc1nn(-c2ccccc2)c(C)c1/C=N/NC(=O)CSc1nnc(SCc2ccccc2Cl)s1 do in these assays?
SMN2 splice up: inconclusive; FLuc counter: 6.7µM*; ELG1 genotoxic: 1%; NPC1 prom act: inconclusive; Rab9 prom act: 26%; Luc counter: -21%

What do the screens show for `Cc1cc(C)nc(Nc2n[nH]c(-c3cccc4ccccc34)n2)n1`?
SMN2 splice up: -12%; FLuc counter: 12µM*; ELG1 genotoxic: 3%; NPC1 prom act: 26%; Rab9 prom act: 30%; Luc counter: 1%

Results for Oc1ccc2ccccc2c1C1Nc2cccc3cccc(c23)N1 ?
SMN2 splice up: -1%; FLuc counter: -3%; ELG1 genotoxic: -11%; NPC1 prom act: 0%; Rab9 prom act: -1%; Luc counter: -3%

What do the screens show for `CCCc1ccc(-c2cc(C(=O)N/N=C/c3ccc([N+](=O)[O-])o3)c3ccccc3n2)cc1`?
SMN2 splice up: 4%; FLuc counter: 0.15µM*; ELG1 genotoxic: inconclusive; NPC1 prom act: 9%; Rab9 prom act: inconclusive; Luc counter: -22%

How did N/C(=N\OC(=O)c1ccc(Cl)cc1[N+](=O)[O-])c1cccnc1 do in these assays?
FLuc counter: 24µM*; ELG1 genotoxic: inconclusive; NPC1 prom act: 25%; Rab9 prom act: inconclusive

How did Cc1cccc(NC(=O)/C=C/c2ccc(Cl)cc2)n1 do in these assays?
SMN2 splice up: 3.5µM*; FLuc counter: 1.1µM*; ELG1 genotoxic: 1%; NPC1 prom act: 4µM*; Rab9 prom act: 2.2µM*; Luc counter: -9%

What do the screens show for `CC(C)CNC(=S)N1CCN(c2nc(-c3ccc(Cl)cc3)cs2)CC1`?
FLuc counter: -3%; ELG1 genotoxic: -7%; NPC1 prom act: -9%; Rab9 prom act: -1%

Results for CN(C)CCC(=O)[C@@]1(O)CC[C@H]2[C@H]3CC=C4C[C@@H](O)CC[C@]4(C)[C@H]3CC[C@]21C ?
SMN2 splice up: -4%[9.22 µM]; Luc counter: -1%[7.66 µM]

Results for COc1ccccc1-c1nnc(NC(=O)C(C)Sc2nncn2C)s1 (stereo not given) ?
SMN2 splice up: -38%; FLuc counter: 19µM*; ELG1 genotoxic: 12%; NPC1 prom act: 3%; Rab9 prom act: 14%; Luc counter: 0%

What do the screens show for `O=C(NC(=S)NCc1cccnc1)c1cc2ccccc2o1`?
SMN2 splice up: 9%; FLuc counter: inconclusive; ELG1 genotoxic: -8%; NPC1 prom act: 0%; Rab9 prom act: 12%; Luc counter: 4%

What do the screens show for `Cc1cccc(OCC(=O)O/N=C(\N)c2ccccn2)c1`?
SMN2 splice up: inconclusive; FLuc counter: 17µM*; ELG1 genotoxic: inconclusive; NPC1 prom act: 27%; Rab9 prom act: 14%; Luc counter: -4%

What do the screens show for `O=C(Nc1ccccc1Cl)c1ccccc1`?
SMN2 splice up: -19%; FLuc counter: -19%; ELG1 genotoxic: inconclusive; NPC1 prom act: 19%; Rab9 prom act: 22%; Luc counter: -1%

How did O=C(NC(=S)Nc1ccc2c(c1)OCCO2)c1cccc2ccccc12 do in these assays?
SMN2 splice up: inconclusive; FLuc counter: 15µM*; ELG1 genotoxic: 16%; NPC1 prom act: 12%; Rab9 prom act: 22%; Luc counter: -1%

How did N[C@@H](Cn1ccc(=O)n(Cc2ccccc2C(=O)O)c1=O)C(=O)O do in these assays?
Luc counter: -3%

What do the screens show for `O=C(c1ccc(Br)o1)N1CCc2ccccc21`?
FLuc counter: 4.8µM*; ELG1 genotoxic: inconclusive; NPC1 prom act: 2.2µM*; Rab9 prom act: 2.5µM*; Luc counter: inconclusive

High-throughput results as filed in PubChem.
